Assay results published in PubChem BioAssay AID493001 (Johns Hopkins Ion Channel Center, 2010).
Out of some 1,900 compounds screened, about 430 (23%) were called active.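 Rule for the calls: active = duplicate-averaged calcium rise in uninduced cells above buffer wells' mean plus 5 SD; inactive = the rest.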 Only a selection was taken, and actives are over-represented in it overall.

Assay: compound-evoked calcium rise in non-induced M3R cells, confirmation, artefact control for RGS4 inhibitor project, cell-based, HEK293 M3R, no carbachol, second counter-screen (AID 493001)
Details: Fluo-4 calcium, at 10 µM; active compounds read high

Q: With `CCN1C(=O)C(=Cc2c(C)n(CC(=O)NCC3CCCO3)c3ccccc23)C(=O)N(CC)C1=S` (centres undefined) as the compound, how does the calcium response (agonist-mode artifact) read?
A: Its calcium response (agonist-mode artifact) is 13.5% (active).

Q: Which calcium response (agonist-mode artifact) does the source give for `Cc1ccc2c(c1)=C/C(=C\c1c(O)[nH]c(=O)[nH]c1=O)C(=O)N=2` here?
A: Its calcium response (agonist-mode artifact) is “inactive”.

Q: With `O=C1NC(=O)N(Cc2ccco2)C(=O)/C1=C\c1ccc(-c2ccc(F)cc2)o1` as the compound, how does the calcium response (agonist-mode artifact) read?
A: The calcium response (agonist-mode artifact) was 152% (active).

Q: With `O=C(N/N=C/c1c(O)n(Cc2ccccc2)c(=O)[nH]c1=O)c1ccccc1` as the compound, how does the calcium response (agonist-mode artifact) read?
A: Its calcium response (agonist-mode artifact) is “inactive”.
